The panel holds about 79,000 compounds, 15% with a hit somewhere; the sample as a whole holds those more often. Activity calls are given as the source filed them. No stated cut-off is given here; in the data, active means growth inhibition above about 70%; inactive means the rest.
What was measured:
[1] = NCI Yeast Anticancer Drug Screen. Data for the rad50 strain (AID 155);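 further: 0% = growth of vehicle-only cultures of the same strain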; conditions: S. cerevisiae rad50 strain growth inhibition; at 50.0 µM; hits give high values
How it was run: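 Cells are treated with compound, grown, and their growth is then scored against vehicle-only cultures of the same repair-deficient yeast strain.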

[2] = NCI Yeast Anticancer Drug Screen. Data for the mec2-1 strain (AID 157); conditions: S. cerevisiae mec2-1 strain, at 50.0 µM, hits give high values
How it was run: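 Strain: mec2-1 (DNA repair/cell cycle alteration). Compound exposure, then growth measured; inhibition expressed relative to vehicle.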

[3] = NCI Yeast Anticancer Drug Screen. Data for the sgs1 mgt1 strain (AID 161);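 further: 0% = growth of cultures given vehicle only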; conditions: S. cerevisiae sgs1 mgt1 strain, at 50.0 µM, hits give high values
How it was run: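 Mutant yeast exposed to compound; growth scored against vehicle-only wells.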

[4] = NCI Yeast Anticancer Drug Screen. Data for the cln2 rad14 strain (AID 165);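 further: 0% = growth equal to vehicle treated cultures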; conditions: S. cerevisiae cln2 rad14 strain, at 50.0 µM, hits give high values
How it was run: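 Compounds are applied to the cln2 rad14 yeast strain, and growth is then compared with that of vehicle-treated cultures to give inhibition.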

[5] = NCI Yeast Anticancer Drug Screen. Data for the bub3 strain (AID 167); conditions: S. cerevisiae bub3 mutant strain, at 50.0 µM, hits give high values
How it was run: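 Part of a panel of yeast mutants defective in DNA damage repair or cell cycle regulation. Each strain is grown with compound, and inhibition is calculated relative to solvent-treated cultures.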

[6] = NCI Yeast Anticancer Drug Screen. Data for the mlh1 rad18 strain (AID 175); conditions: S. cerevisiae mlh1 rad18 strain growth inhibition; at 50.0 µM; hits give high values
How it was run: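 Read-out is yeast growth inhibition, calculated against vehicle-only controls. The compound was applied to a strain engineered with DNA damage repair alterations.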

Measured: growth inhibition

Cc1cc(CC(=S)[S-])[n+](C)c(CC(=S)S)c1
inactive: [1] 12.2% | [2] 8.05% | [3] -14.1% | [4] 3.75% | [5] -1.55% | [6] 19.8%

O=C(Nc1cccc(C(F)(F)F)c1)c1ccco1
inactive: [1] 34.5% | [2] 9.75% | [3] 28.7% | [4] 3.55% | [5] 11.1% | [6] 17%

C=C1CC(C)(Cn2cnc3c(=O)[nH]cnc32)OC1=O (centres undefined)
inactive: [1] 18.1% | [2] 22.7% | [3] 12.9% | [4] 8% | [5] 16.6% | [6] 21.6%

c1ccc(-c2nc(-c3nn[nH]n3)c3ccccc3n2)cc1
inactive: [1] -1.2% | [2] 13.7% | [3] 2.85% | [4] -19.6% | [5] 14.5% | [6] 20.8%

O=c1ccc2c(O)c([N+](=O)[O-])cc([N+](=O)[O-])c2[nH]1
inactive: [1] 10% | [2] -15.7% | [3] 3.15% | [4] 8.85% | [5] 6.3% | [6] 20.2%

Cc1cccc(NCN2C(=O)c3ccccc3C2=O)c1
inactive: [1] -1.8% | [2] 8.75% | [3] 3.8% | [4] -16.4% | [5] 18.7% | [6] -1.7%

O=c1[nH]c(=S)[nH]c2[nH]ccc12
inactive: [1] 6.75% | [2] -13.9% | [3] -19.6% | [4] -1.1% | [5] -0.6% | [6] -4.4%

CC1(C)C=C(O)C=C(O)C1
inactive: [1] 14.2% | [2] 2.8% | [3] 17.4% | [4] -2.25% | [5] 6.55% | [6] 2.5%

C/C(=N\NC(=O)CC(=O)N(C(=O)c1ccccc1Cl)c1ccc(C)cc1)c1ccc(Cl)cc1
inactive: [1] -0.5% | [2] -8.95% | [3] -25.4% | [4] -15.8% | [5] -4.25% | [6] -6.1%

CCOC(=O)C1CN(C)C(=O)C1=O (centres undefined)
inactive: [1] 17.2% | [2] -2.4% | [3] 16.6% | [4] 2.35% | [5] -0.05% | [6] 25.9%

CCCCCCCC[N+]1([O-])CC[N+](C)([O-])CC1 (centres undefined)
inactive: [1] 3.9% | [2] 4.1% | [3] -2.25% | [4] -21.5% | [5] -8.3% | [6] 2.55%

CC(C)NC(=O)c1ccc(CON)cc1
inactive: [1] 5.15% | [2] -9.7% | [3] 2.8% | [4] 23.5% | [5] 35% | [6] 9.8%

CCNC1(C(=O)O)CCCCC1
inactive: [1] 1.4% | [2] -2.15% | [3] -1.5% | [4] 9.85% | [5] 2.3% | [6] -0.2%

CSc1n[nH]c(-c2cccs2)n1
inactive: [1] -6.6% | [2] -15.7% | [3] 19.9% | [4] -8.3% | [5] -6.35% | [6] -0.9%

C=CCC(OC(=O)CC)c1ccc2c(c1)OCO2 (centres undefined)
inactive: [1] 7.3% | [2] -11.6% | [3] 5% | [4] 4.05% | [5] 9.3% | [6] -11.9%

CCCCCCCCCCCCOc1cccc(OCCCCCCCCCCCC)c1
inactive: [1] 29.4% | [2] -4.75% | [3] 21.8% | [4] -41.1% | [5] -1.9% | [6] -19.1%

CCCCCCCN=C(N)CSSCC(N)=NCCCCCCC
active: [1] 98.9% | [2] 99% | [3] 99.3% | [4] 98.7% | [5] 98.9% | [6] 99.2%

COc1ccc(/C=N\O[Si](C)(C)C(C)(C)C)cc1O[Si](C)(C)C(C)(C)C
inactive: [1] 31.9% | [2] 17.2% | [3] 21.9% | [4] 5.05% | [5] -3.25% | [6] 15.8%

Cc1ccc(S(=O)(=O)OCC2OCOC2C2OCOC2CI)cc1 (centres undefined)
inactive: [1] 12.2% | [2] 3% | [3] 2.6% | [4] -9.9% | [5] 10.1% | [6] 13.2%

C1=C(c2ccccc2)C(OC2Oc3ccccc3C=C2c2ccccc2)Oc2ccccc21 (centres undefined)
inactive: [1] 23.1% | [2] -2.15% | [3] 6.35% | [4] 11.9% | [5] 22.2% | [6] -3.65%

CCC(=O)Oc1ccc([N+](=O)[O-])cc1[N+](=O)[O-]
inactive: [1] 38.6% | [2] 30.6% | [3] 49.3% | [4] 26.6% | [5] -0.5% | [6] 21.6%

CN(CC(=O)NC(=O)c1ccccc1)Cc1ccccc1
inactive: [1] -1.7% | [2] -9.25% | [3] 3.95% | [4] -37% | [5] 3.55% | [6] -7.8%

CCOC(=O)c1ccc(C)cc1F
inactive: [1] -1.85% | [2] 2.3% | [3] 0.2% | [4] -38.6% | [5] -7.8% | [6] 7.65%

CCC/C(Cl)=N/OC(=O)Nc1cc(C(F)(F)F)ccc1OC
inactive: [1] -34.1% | [2] 17.6% | [3] 5.8% | [4] 8.5% | [5] 40.6% | [6] 21.3%

Fc1ccc(Cl)c2cccnc12
inactive: [1] 2.75% | [2] 9.85% | [3] -6% | [4] -33.7% | [5] 3.95% | [6] 8.1%

O=C(Nc1cccc2ccccc12)ON1C(=O)c2ccccc2C1=O
inactive: [1] -6.6% | [2] -39.6% | [3] -0.1% | [4] 12.5% | [5] -5.7% | [6] -2.4%

Oc1cncc2ccccc12
inactive: [1] 3.35% | [2] 5.2% | [3] 11.2% | [4] -1.35% | [5] 1.6% | [6] -4.85%

C#Cc1cccc(N=Cc2cc(Cl)cc(C)c2O)c1
inactive: [1] 16.1% | [2] 10.8% | [3] 36.5% | [4] 10.1% | [5] 37.7% | [6] 33.7%

CCCNC(=S)N=Nc1c(O)[nH]c2ccccc12
inactive: [1] -46.2% | [2] -55.8% | [3] -25.1% | [4] -31.5% | [5] -22.2% | [6] -11.2%

COc1cc([N+](=O)[O-])c2ncccc2c1OC
inactive: [1] 5.55% | [2] -11.1% | [3] -22.1% | [4] -20.2% | [5] 0.45% | [6] 68.2%

OC(CCN1CCC2CCC(C2)C1)(c1ccccc1)c1ccco1 (centres undefined)
inactive: [1] 7.75% | [2] -3.15% | [3] -5.25% | [4] -15.6% | [5] -0.05% | [6] -4.75%

CC(C)NC(=O)OCc1nnn2c1CCC2
inactive: [1] -6.9% | [2] 0.05% | [3] -12.5% | [4] -22.7% | [5] -0.05% | [6] -4.05%

Cc1ccccc1NC(=O)Cc1csc2[n+]1C(=O)/C(=C\c1ccc3c(c1)OCO3)S2
inactive: [1] 22.9% | [2] 7.6% | [3] 17.9% | [4] 3% | [5] 11.2% | [6] 7%

COCCNC(=O)C1C(=O)C(=O)N(CCOC)C1=O (centres undefined)
inactive: [1] -17.8% | [2] -7.65% | [3] -17.2% | [4] -4.25% | [5] -19.6% | [6] -3.5%

O=C(CCN1C(=O)NC(c2ccccc2)(c2ccccc2)C1=O)NCCN1CCOCC1
inactive: [1] -0.6% | [2] 13.5% | [3] 5.7% | [4] 0.95% | [5] -2% | [6] 24.7%

Cn1ncc2c(=O)[nH]c(=S)[nH]c21
inactive: [1] -9.6% | [2] -4.4% | [3] -5.65% | [4] -32.1% | [5] -2.3% | [6] 3.6%

Cc1ccc(-c2cn3c(nc4ccccc43)c(-c3ccccc3)n2)cc1
inactive: [1] -25.6% | [2] -26.9% | [3] -41.6% | [4] -53.4% | [5] -26.1% | [6] -45%

CC1(O)C=CC2CCC1C2O (centres undefined)
inactive: [1] 11.9% | [2] -2.55% | [3] 10% | [4] 19.2% | [5] 0.15% | [6] 19.6%

c1ccc2c(c1)CC1c3ccccc3CC21 (centres undefined)
inactive: [1] -1.2% | [2] -7% | [3] -1.95% | [4] -28.4% | [5] 0.75% | [6] -2.35%

From PubChem BioAssay (NCI)
